Data from PubChem BioAssay (NCI).
About 83,000 compounds went through this panel and 20% of them were active in at least one assay; those are over-represented in the sample as a whole.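 Treatment: one concentration, 48 hours, 96-well format. Scoring: percent growth, with anything below 10 considered active.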 Values without a mark were called inactive. Calls of active or inactive are those of the source.

Test system: NCI-H522 lung
Test: NCI-60 one-dose screen, 48 h (100 = growth as untreated, 0 = no growth, -100 = all killed)
Conditions: 10 µM unless noted

| Compound | growth |
| --- | --- |
| CC(C)C1=NOC(=O)C1=Cc1cn(-c2ccccc2)nc1-c1ccccc1 | 68.7% |
| CCN(CC)CCCNCc1cc(-c2ccccc2)nc2ccccc12 | 74.7% |
| CCOC(=O)CCC[P+](c1ccccc1)(c1ccccc1)c1ccccc1 | 63.1% |
| Cc1cccc(C[C@H](NC(=O)Nc2ccc(Cl)cc2F)C(=O)N[C@@H]2C(=O)N3C[C@H](O)C[C@H]3C(=O)N3CCN(C)C[C@H]3C(=O)N[C@@H](C)C(=O)N3C[C@H](C)C[C@H]3C(=O)O[C@H]2C)c1 | 33.2% |
| COc1cc(C)cc2oc3oc(=O)c(C(=O)c4cc5cc(Br)ccc5o4)cc3c(=O)c12 | 101% |
| COc1ccc(CC(C#N)c2ccc(Cl)cc2)cc1 (configuration not stated) | 78.1% |
| Clc1ccc(/C=N/Nc2nc3ccccc3s2)c(Cl)c1 | 97.2% |
| Nc1nc(SCc2cccc([N+](=O)[O-])c2)c2[nH]cnc2n1 | 81.1% |
| COC(=O)[C@]12CCC(C)(C)C[C@H]1C1=CC[C@@H]3[C@@]4(C)C/C(=C/c5cccnc5)C(=O)C(C)(C)[C@@H]4CC[C@@]3(C)[C@]1(C)CC2 | -72.9% [100 µM] (active) |
| Cn1cc(-c2nnc(-c3cn(C)c4ncccc34)o2)c2ccccc21 | 21.3% |
| Cc1ccc(C2=C/C(=C/c3ccc(Br)cc3)C(=O)N2CCc2ccc(S(N)(=O)=O)cc2)cc1 | 89% |
| COc1ccc2nc3cc(Cl)ccc3c(Nc3ccc(O)cc3)c2c1 | 72.5% |
| CCCCN(CC)CC(CC)Nc1cc(OC)cc2cccnc12 (configuration not stated) | 118% |
| O=C(Nc1cccc2ccccc12)c1cc2ccccc2cc1O | 9.44% (active) |
| C=C(C)[C@@H]1CC[C@]2(COCCC#N)CC[C@]3(C)[C@H](CC[C@@H]4[C@@](C)(CCCNCCC#N)[C@H](C(=C)C)CC[C@]43C)[C@@H]12 | -6.77% [100 µM] (active) |
| Cc1ccc(-c2cn(C/C=C3\C=CN(S(=O)(=O)c4ccccc4)CC3)nn2)cc1 | 93.3% |
| CN(C)c1ccc(-c2ccc(-c3ccc(C(=N)N)cc3)s2)cc1 | -50.3% (active) |
| CCOC(=O)c1nn(C2CCCCO2)c2ccc(NC(=O)CN3CCOCC3)cc12 (configuration not stated) | 106% |
| Cn1cc(-c2noc(-c3cn(C)c4ncc(Br)cc34)n2)c2cc(Cl)ccc21 | 63.1% |

| Compound | growth |
| --- | --- |
| Cc1cc2c(C(C)C)c(O)c(O)c(C=NCc3ccoc3)c2c(O)c1-c1c(C)cc2c(C(C)C)c(O)c(O)c(C=NCc3ccco3)c2c1O | 35.4% |
| Cc1cccc(C[C@H](NC(=O)Nc2ccc(C)cc2F)C(=O)N[C@@H]2C(=O)N3C[C@H](O)C[C@H]3C(=O)N3CCN(C)C[C@H]3C(=O)N[C@@H](C)C(=O)N3C[C@H](C)C[C@H]3C(=O)O[C@H]2C)c1 | 38% |
| COc1cc2c(c(Br)c1N)-c1cc(Br)c(N)cc1C2=O | 70.5% |
| CCN(CC)CCSC(=O)C(O)(c1ccccc1)C1CCCC1 (configuration not stated) | 86.7% |
| CCN(CC)CCCOc1ccc2c(c1)O/C(=C\c1cccc(OC)c1)C2=O | 98.8% |
| CCOC(=O)/C(C#N)=C(\C)CCc1ccccc1 | 86.1% |
| O=C(CCN1CCCCC1)c1ccc(Cl)cc1 | 95.8% |
| C[C@H]1[C@H](C)CC[C@]2(C(=O)O)CC[C@]3(C)C(=CC[C@@H]4[C@@]5(C)C/C(=C/c6ccco6)C(=O)C(C)(C)[C@@H]5CC[C@]43C)[C@H]12 | -82.7% [100 µM] (active) |
| Cc1ccc(NC(=O)N[C@@H](Cc2cc(F)cc(F)c2)C(=O)N[C@@H]2C(=O)N3CCC[C@H]3C(=O)N3CCOC[C@H]3C(=O)N[C@@H](C)C(=O)N3C[C@H](C)C[C@H]3C(=O)O[C@H]2C)cc1 | 37.7% |
| CCCCOC(=O)c1c(C)[nH]c(/C=C2\N=C(c3ccc[nH]3)C=C2OC)c1C | -41.3% (active) |
| O=C(O)c1cn(C2CC2)c2cc(N3CCN(Cc4cc(Cl)ccc4O)CC3)c(F)cc2c1=O | 67.5% |
| C[n+]1cccc(NC(=O)c2ccc3ccc4ccc(C(=O)Nc5ccc[n+](C)c5)nc4c3n2)c1 | -19% (active) |
| O=c1cc(-c2ccccc2)oc2cc(OCc3cn(Cc4ccc(F)cc4)nn3)cc(O)c12 | 15.1% [100 µM] |
| CCc1ccc(NC(=O)N[C@@H](Cc2cc(F)cc(F)c2)C(=O)N[C@@H]2C(=O)N3C[C@H](O)C[C@H]3C(=O)N3CCOC[C@H]3C(=O)N[C@@H](C)C(=O)N3C[C@H](C)C[C@H]3C(=O)O[C@H]2C)cc1 | 27% |
| C=C(CC(=O)OC)C(C)=O | 101% |
| O=C1/C(=C\c2cn(CC(O)CN3CCCCC3)c3ccccc23)c2ccccc2N1c1c(Cl)cccc1Cl (configuration not stated) | -77.5% (active) |
| CC/C=C(\C)C(CCC)(CN=O)C(=O)OCC (configuration not stated) | 92.8% |
| CN(C)C(=S)Sc1ccc([N+](=O)[O-])cc1[N+](=O)[O-] | -92.1% (active) |
